Assay outcomes: PubChem, National Center for Advancing Translational Sciences (NCATS)
DT40 TDP1 CPT: growth inhibition of DT40 Tdp1-/-;hTDP1 cells with camptothecin (screen for TDP1 inhibitors) | chicken DT40 Tdp1-/-;hTDP1 cells + 20 nM CPT, ATP luminescence, 48 h | 420,000 compounds, 12% hits | AID 686979 | Potency, µM (top dose mostly 46.2 µM), usual class: inhibitors; note: nearly all actives have a fitted effect of over 55% in size
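Cell growth measured by CellTiter-Glo luminescence after a minimum 48 h, 37 C compound exposure with 20 nM CPT in Tdp1-knockout DT40 cells stably expressing hTDP1, seeded 400/well; qHTS titration format.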
12-LOX inh: ALOX12 (human) lipoxygenase inhibition; P18054; purified 12hLO, xylenol orange hydroperoxide absorbance; Potency, µM (series often up to 108 µM), hits mostly inhibitors; 580,000 compounds, 1.1% hits
Target sequence (P18054 whole entry, looked up): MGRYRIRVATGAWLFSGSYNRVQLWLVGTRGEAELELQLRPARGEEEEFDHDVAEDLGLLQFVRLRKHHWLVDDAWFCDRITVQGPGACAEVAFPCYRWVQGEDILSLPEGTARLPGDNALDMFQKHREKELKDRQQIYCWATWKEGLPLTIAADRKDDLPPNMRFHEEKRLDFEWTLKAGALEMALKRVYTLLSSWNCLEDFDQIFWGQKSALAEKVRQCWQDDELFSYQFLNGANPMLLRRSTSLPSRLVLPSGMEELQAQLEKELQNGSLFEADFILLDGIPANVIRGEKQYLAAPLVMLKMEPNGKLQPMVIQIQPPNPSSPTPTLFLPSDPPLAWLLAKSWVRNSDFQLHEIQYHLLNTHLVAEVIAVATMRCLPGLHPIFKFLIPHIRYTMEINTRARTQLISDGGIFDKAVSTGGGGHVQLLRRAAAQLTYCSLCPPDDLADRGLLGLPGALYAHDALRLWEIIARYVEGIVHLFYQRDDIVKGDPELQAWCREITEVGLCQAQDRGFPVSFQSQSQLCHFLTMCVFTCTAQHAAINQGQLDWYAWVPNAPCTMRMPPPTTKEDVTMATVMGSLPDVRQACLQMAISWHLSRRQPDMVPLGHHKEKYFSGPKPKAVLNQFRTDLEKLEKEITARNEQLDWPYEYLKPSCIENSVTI
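Purified human 12hLO at 150 nM in 25 mM Hepes, 0.01% Triton X-100, pH 7.0, preincubated 15 min at room temperature with compound. Reaction started with 40 uM arachidonic acid, 30 min at room temperature. Hydroperoxide measured by Fe-xylenol orange, 573/405 nm absorbance ratio.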
HT1080 IDH1KD tx: HT-1080 IDH1 knockdown cell toxicity (counter line); HT-1080 IDH1 knockdown viability, ATP luminescence, 48 h; Potency, µM (doses to about 46.1 µM), hits mostly cytotoxic; 360,000 compounds, 2% hits; AID 686971
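Knockdown cells (IDH1KD HT-1080) received compounds 2 h after plating at 750 cells/well and were kept 48 h at 37 °C in 5% FBS RPMI. A CellTiter-Glo luminescence read gave % activity for curve fitting.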
IL1B secr inh: blocks inflammasome-driven IL-1 beta release; THP-1 LPS/ATP IL-1B secretion, AlphaLISA, 16 h; stronger effect = lower value; activity change, % at 57.5 µM; 360,000 compounds, 4.7% hits; in the data active = activity change below about -50%; inconclusive = mostly about -30% to -49%
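THP-1 cells pretreated 1 hr with compounds (up to 57.5 uM final), then stimulated with LPS (250 ng/mL final) plus ATP (1.25 mM final); secreted IL-1B measured by AlphaLISA after 16 hr, decreased signal indicating inhibition.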
HT1080-NT tox: kills 2HG-producing HT-1080-NT fibrosarcoma cells; HT-1080-NT fibrosarcoma viability, CellTiter-Glo ATP luminescence, 48 h; 360,000 compounds, 1.6% hits; Potency, µM (doses to about 46.1 µM), most hits filed as cytotoxic;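 note: NT is the 2HG producing partner of a matched IDH1 knockdown line; nearly all actives have a fitted effect of over 55% in size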
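Fibrosarcoma NT cells, 750 per well in 5% FBS RPMI, were exposed to compound for 48 hours. Viability: CellTiter-Glo luminescence.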
DT40 TDP1 no CPT: qHTS for Inhibitors of human tyrosyl-DNA phosphodiesterase 1 (TDP1): qHTS in cells in absence of CPT. DT40 Tdp1-/- hTDP1 cells, no CPT, ATP luminescence, 48 h. 420,000 compounds, 15% hits. Potency, µM (series often up to 46.2 µM), most hits filed as inhibitors; note: nearly all actives have a fitted effect of over 55% in size
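Growth of hTDP1-complemented DT40 Tdp1-knockout cells is measured by ATP luminescence after at least 48 hr compound exposure at 37 °C, with DMSO substituting for the 20 nM CPT used in the parallel screen.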
Numbers stand for hits; [ ] = dose if it differs, or a comment. Only a selection was taken, and hits are over-represented in it overall. Unless noted, calls come from the whole dose curve; as a rule, active = well fitted curve in the direction sought with a large enough effect; inconclusive = small, poorly fitted or top-dose-only effect, or another doubt; inactive = no such curve, though single readings can be large; an effect the other way counts as inactive or inconclusive.

What do the screens show for `Cc1cccc(NC(=O)Cn2ncc3c4ccccc4n(Cc4ccccc4)c3c2=O)c1C`?
DT40 TDP1 CPT: inconclusive; 12-LOX inh: inactive; DT40 TDP1 no CPT: 23.1µM

What do the screens show for `Cc1cc(N2C3CCC2CC(O)(c2ccc(F)cc2)C3)nc(-c2ccccc2)n1` (stereo unspecified)?
DT40 TDP1 CPT: inconclusive; 12-LOX inh: inconclusive; HT1080 IDH1KD tx: inactive[9.24 µM]; IL1B secr inh: -56; HT1080-NT tox: 14µM; DT40 TDP1 no CPT: inconclusive

How did Cn1c(SCc2ccc(C(F)(F)F)cc2)nc2c([nH]c3ccccc32)c1=O do in these assays?
DT40 TDP1 CPT: 9.2µM; 12-LOX inh: inactive; DT40 TDP1 no CPT: 18µM

How did CN(C)C(=O)c1cc(Cl)ccc1F do in these assays?
12-LOX inh: inactive

How did CCOC(=O)c1c(NC(=O)COc2cccc3c2CCN(CC)C3=O)sc2c1CCC2 do in these assays?
DT40 TDP1 CPT: inconclusive; 12-LOX inh: inactive; HT1080 IDH1KD tx: inactive; IL1B secr inh: inactive; HT1080-NT tox: inactive; DT40 TDP1 no CPT: 8.2µM

What do the screens show for `CSc1ccc(C2c3[nH]c4ccccc4c3CCN2C(=O)CCc2ccccc2)cc1` (stereo unspecified)?
DT40 TDP1 CPT: inactive; 12-LOX inh: inactive; DT40 TDP1 no CPT: inactive

What do the screens show for `Cc1ccc(-c2nnc(NC(=O)CCS(=O)(=O)c3ccc(F)cc3)o2)c(C)c1`?
DT40 TDP1 CPT: inactive; 12-LOX inh: inactive; HT1080 IDH1KD tx: inactive; IL1B secr inh: inactive; HT1080-NT tox: inactive; DT40 TDP1 no CPT: inactive

Results for CCc1nc(SCC(=O)N2CCCCC2)c2c(=O)n(C)c(=O)n(C)c2n1 ?
DT40 TDP1 CPT: inactive; 12-LOX inh: inactive; HT1080 IDH1KD tx: inactive; IL1B secr inh: inactive; HT1080-NT tox: inactive; DT40 TDP1 no CPT: inactive

What do the screens show for `COc1ccc(S(=O)(=O)N2CCN(c3ccccc3)CC2)cc1C(=O)N1CCCC1`?
DT40 TDP1 CPT: inactive; 12-LOX inh: inactive; HT1080 IDH1KD tx: inactive; IL1B secr inh: inactive; HT1080-NT tox: inactive; DT40 TDP1 no CPT: inactive

Results for COCCNC(=O)c1cc(-c2cccs2)on1 ?
DT40 TDP1 CPT: inconclusive; 12-LOX inh: inactive; HT1080 IDH1KD tx: inactive; IL1B secr inh: inactive; HT1080-NT tox: inactive; DT40 TDP1 no CPT: 23µM

How did CCc1cccc(C)c1NC(=O)CN1CCCN(Cc2ccc(C)cc2)S1(=O)=O do in these assays?
DT40 TDP1 CPT: 16µM; 12-LOX inh: inactive; DT40 TDP1 no CPT: 10µM

How did COc1ccc(Nc2nc(N3CCN(c4ccccc4)CC3)c3cnn(C)c3n2)cc1OC do in these assays?
12-LOX inh: inactive

Results for O=C(CSc1ccccc1)N1CCc2onc(-c3ccc(F)c(F)c3)c2C1 ?
12-LOX inh: inactive

How did O=C(NC(c1ccc(-c2ccccc2)cc1)c1cnccn1)C1CCN(Cc2ccc(Oc3ccccc3)cc2)CC1 (stereo unspecified) do in these assays?
DT40 TDP1 CPT: inconclusive; 12-LOX inh: inconclusive; HT1080 IDH1KD tx: inconclusive; IL1B secr inh: -52; HT1080-NT tox: 13µM; DT40 TDP1 no CPT: inconclusive

What do the screens show for `COc1cc(S(=O)(=O)Nc2cccc(C)c2)ccc1NC(=O)c1ccncc1`?
DT40 TDP1 CPT: inconclusive; 12-LOX inh: inactive; HT1080 IDH1KD tx: inactive; IL1B secr inh: inactive; HT1080-NT tox: inactive; DT40 TDP1 no CPT: 13µM

How did CCN1CCN(C(=O)CSc2cc(=O)n(CC)c3ccccc23)CC1 do in these assays?
DT40 TDP1 CPT: inactive; 12-LOX inh: inactive; HT1080 IDH1KD tx: inactive; IL1B secr inh: inactive; HT1080-NT tox: inactive; DT40 TDP1 no CPT: inactive

What do the screens show for `O=C(O)[C@@H]1CN(C(=O)CCCc2cn[nH]c2)C[C@H]1c1ccc2c(c1)OCO2`?
12-LOX inh: inactive

How did NC(=O)c1ccc(Oc2ccc3c(c2)CCC3)c([N+](=O)[O-])c1 do in these assays?
DT40 TDP1 CPT: inconclusive; 12-LOX inh: inactive; HT1080 IDH1KD tx: inconclusive; IL1B secr inh: inconclusive; HT1080-NT tox: inconclusive; DT40 TDP1 no CPT: inactive

How did Cc1ccc(NCc2ccc(O)c3ncccc23)cc1 do in these assays?
DT40 TDP1 CPT: inconclusive; 12-LOX inh: 3.98µM; HT1080 IDH1KD tx: inactive; IL1B secr inh: inactive; HT1080-NT tox: inactive; DT40 TDP1 no CPT: inconclusive

How did COc1cccc(C(=O)Nc2ccc(NC(=O)c3ccc(C(C)(C)C)cc3)cc2)c1 do in these assays?
DT40 TDP1 CPT: 16.4µM; 12-LOX inh: inactive; DT40 TDP1 no CPT: 10.3µM

How did O=C(/C=C/c1cccc(F)c1)N(c1ccccn1)C1CCCCC1 do in these assays?
DT40 TDP1 CPT: 13µM; 12-LOX inh: inactive; HT1080 IDH1KD tx: inactive; IL1B secr inh: inactive; HT1080-NT tox: inactive; DT40 TDP1 no CPT: inconclusive

What do the screens show for `CCCc1nnc2sc(-c3ccc4ccccc4n3)nn12`?
12-LOX inh: inactive

How did COc1ccccc1-c1ccc2ncnc(NCc3cnc(C)cn3)c2c1 do in these assays?
DT40 TDP1 CPT: inconclusive; 12-LOX inh: inactive; DT40 TDP1 no CPT: 18µM

How did c1ccc(CNCCCN2CCCCC2)nc1 do in these assays?
12-LOX inh: inactive

What do the screens show for `COc1cc(C2C3=C(COC3=O)Oc3cc4c(cc32)OCO4)cc(OC)c1OC` (stereo unspecified)?
DT40 TDP1 CPT: 0.18µM; 12-LOX inh: inactive; HT1080 IDH1KD tx: inconclusive; IL1B secr inh: inactive; HT1080-NT tox: 0.1µM; DT40 TDP1 no CPT: 0.15µM

How did CCc1ccc(CN(C)C(=O)c2cc(S(=O)(=O)N3CCN(CC)CC3)ccc2Cl)cc1 do in these assays?
DT40 TDP1 CPT: inconclusive; 12-LOX inh: inactive; HT1080 IDH1KD tx: inactive; IL1B secr inh: -67; HT1080-NT tox: inactive; DT40 TDP1 no CPT: 18µM

How did CC1CCCC(C)N1S(=O)(=O)c1ccc(S(=O)(=O)NCCc2ccncc2)cc1 (stereo unspecified) do in these assays?
DT40 TDP1 CPT: inconclusive; 12-LOX inh: inactive; HT1080 IDH1KD tx: inactive[9.24 µM]; IL1B secr inh: inconclusive; HT1080-NT tox: inactive; DT40 TDP1 no CPT: inconclusive

What do the screens show for `COC(=O)[C@]1(CC(C)C)N[C@H](c2cc(C(C)C)no2)[C@@H]2C(=O)N(C)C(=O)[C@@H]21`?
12-LOX inh: inactive

What do the screens show for `CC(=O)Oc1ccc(C(=O)Nc2ccccc2C(=O)Nc2ccc(C(=O)O)cc2)cc1`?
DT40 TDP1 CPT: inactive; 12-LOX inh: 4.5µM; HT1080 IDH1KD tx: inactive; IL1B secr inh: inactive; HT1080-NT tox: inactive; DT40 TDP1 no CPT: inactive
